SMILES strings stand for the structures. Values joined by “and” are separate entries in the source; they are usually repeats but may differ in a detail not shown here. Equal values may be shown once. Records with an inconclusive call do not appear. Unmarked numbers belong to inactive results. Active and inactive are the calls of the source. The call rests on the fitted dose curve; in most records, active means well fitted inhibition curve with a large enough effect; inconclusive means small, poorly fitted or top-dose-only effect; inactive means no such curve, though single readings can be large or run the other way.
On the % scale 0 is the no-effect control and ±100 the full control effect; potency means the concentration at half of the fitted maximal effect.

The assay is described as follows: Primary qHTS for inhibitors of nuclear receptor binding SET domain protein 2 (NSD2) in an RCH-ACV wild type WT cells (2C) (AID 1645877). Further: nearly all actives have a fitted effect of over 70% in size. The conditions noted are these: RCH-ACV (leukaemia line) NSD2 WT (2C) viability, CellTiter-Glo, 72 h; series mostly up to 44.9 µM; activity change, negative = cell killing: at the top concentration. (In qHTS, concentration-response curves come from the screen itself.)
As to `COc1cc2c(cc1Cc1cccc(Cl)c1F)c(=O)c(C(=O)O)cn2[C@H](CO)C(C)C`, the Potency is 5.25 µM (active).
In the case of `CN1CC(=O)NC1=NC(=O)Nc1cccc(Cl)c1`, the “activity change, negative = cell killing” value was 7.08%.
Same read-out and setting: with `OC1CCC(Nc2ncc3nc(Nc4c(F)cc(F)cc4F)n([C@@H]4CCOC4)c3n2)CC1` (stereo not given in full) the figure was -19.6%.
With `C[C@@]1(C(=O)Nc2ccc(F)nc2)CCCN1c1nc(Nc2cc(C3CC3)[nH]n2)c2cccn2n1`, the Potency was 2.63 µM (active).
Turning to `CCN1CCN(c2ccc(Nc3cc(N(C)C(=O)Nc4c(Cl)c(OC)cc(OC)c4Cl)ncn3)cc2)CC1`, the “activity change, negative = cell killing” value was -17.7%.
For the molecule `CC(C)[C@H](O)C(=O)N[C@@H](C)C(=O)N[C@@H]1C(=O)N(C)CCc2ccccc21`, the “activity change, negative = cell killing” value is 1.02%.
In the case of `COc1cc2nccc(Oc3ccc(NC(=O)Nc4cc(C)on4)c(Cl)c3)c2cc1OC`, the Potency was 728 nM (active) and 4.17 µM (active).
For the molecule `CCCCC[C@H](O)C=C[C@H]1[C@H](O)CC(=O)[C@H]1CC=CCCCC(=O)O`, the Potency is 23.7 µM (active).
In the case of `O=C(Nc1ccc(OC(F)(F)F)cc1)c1sccc1NCc1ccnc2ccccc12`, the Potency was 18.6 µM (active).
Take `O=C1CN2Cc3c(ccc(Cl)c3Cl)N=C2N1`: the “activity change, negative = cell killing” value is -6.18%.
As to `COc1ccc(-c2ccc3ncc4c(c3c2)n(-c2ccc(N3CCNCC3)c(C(F)(F)F)c2)c(=O)n4C)cn1`, the Potency was 7.3 nM (active) and 14.6 nM (active) and 18.6 nM (active).
As to `Cc1cnc(-c2cc(N3CCN(C(=O)CCS(C)(=O)=O)CC3)ncc2Cl)c(C)c1`, the Potency result was “inactive”.
Same read-out and setting: the result for `O[C@@H](COc1cccc2ncccc12)CN1CCN(C2c3ccccc3[C@@H]3[C@H](c4ccccc42)C3(F)F)CC1` (stereo not given in full) reads 10.6 µM (active).
On to `CCC[C@H](N[C@@H](C)C(=O)N1[C@@H]2CCCC[C@H]2C[C@H]1C(=O)O)C(=O)OCC`, for which the call was inactive.
As to `C[C@@]1(c2cc(-c3cncnc3)c(F)cc2F)CCSC(N)=N1`, the Potency result is “inactive”.
Consider `CCN(CC)CCCCNc1nc2cc(Cl)c(Cl)cc2nc1-c1ccc(-c2cccs2)s1`, for which the Potency was 7.42 µM (active).
For `CC(C)(C)c1nc(-c2cccc(NS(=O)(=O)c3c(F)cccc3F)c2F)c(-c2ccnc(N)n2)s1`, the Potency is 4.68 µM (active).
The same measure, in the same setting: the result for `Cc1cnc(Nc2cccc(CN3CCOCC3)c2)nc1Nc1cccc(S(=O)(=O)NC(C)(C)C)c1` reads 0.515 µM (active); that for `CCC[C@H](Nc1nc(-c2ccc(NC(=O)NCC)c(OC)c2)ncc1C)c1cccnc1`, 0.0372 µM (active).
`COC(=O)[C@H](c1ccccc1Cl)N1CCc2sccc2C1`: the “activity change, negative = cell killing” value is -18.1%.
Regarding `Cc1ccc2c(c1)C(=O)[C@]1(O)CCN(c3ccccc3)C1=N2`, the Potency was 23 µM (active).
For `COc1ccc(-c2oc3c(CC=C(C)C)c(O)cc(O)c3c(=O)c2O)cc1`, the “activity change, negative = cell killing” value is -18.1%.
Consider `CC(C)C[C@@H](C(=O)N[C@H](C(=O)OC1CCCC1)c1ccccc1)[C@H](O)C(=O)NO`, for which the Potency was 14.8 µM (active).
In the case of `CO[C@@H]1C(N(C)C(=O)c2ccccc2)C[C@H]2O[C@]1(C)n1c3ccccc3c3c4c(c5c6ccccc6n2c5c31)C(=O)NC4=O` (stereo not given in full), the Potency is 1.32 µM (active).
Consider `CN(C)c1ccccc1CN1CCCN(Cc2ccccc2N(C)C)C1c1ccncc1`, for which the Potency is 10.5 µM (active).

These data come from PubChem BioAssay (NCATS).
